Results from PubChem BioAssay (NCI).
About 83,000 compounds went through this panel and 20% of them were active in at least one assay; those are over-represented in the sample as a whole.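 Compound tested at a single concentration for 48 hours in 96-well plates; a percent growth value below 10 was scored as active.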 Calls of active or inactive are those of the source.

How the values were obtained:
Assay in all cases: NCI-60 one-dose screen, 48 h (100 = growth as untreated, 0 = no growth, -100 = all killed)
Conditions in all cases: 10 µM unless noted
[1] = system: NCI-H23 lung
[2] = system: NCI-H226 lung
[3] = system: NCI-H322M lung
[4] = system: HOP-62 NSCLC
[5] = system: NCI-H460 lung
[6] = system: HOP-92 NSCLC
[7] = system: NCI-H522 lung
[8] = system: A549/ATCC NSCLC
[9] = system: 786-0 renal
[10] = system: COLO 205 colon

Measured: growth

CN1CCN(c2ccc(Nc3nc(NCCCNS(=O)(=O)c4ccc(C(F)(F)F)cc4)c4sccc4n3)cc2)CC1
active: [1] 2.34% | [3] -1.68% | [4] -49.1% | [5] -47.8% | [6] -55.9% | [7] -85.6% | [8] -12.1% | [9] -82.2% | [10] -76%
inactive: [2] 57.9%

CCCCCCNC(=O)Oc1ccc(/C(=C(/C)c2ccc(Cl)cc2)c2ccc(OCCN3CCCCCC3)cc2)cc1
inactive: [1] 52.2% | [2] 83.2% | [3] 96.8% | [4] 76.8% | [5] 40.9% | [6] 83.6% | [7] 92.3% | [8] 74.3% | [9] 63.7% | [10] 45.7%

Cc1ccc(C(=O)CSc2nnc(-c3ccc(-c4ccc(Cl)cc4)nc3C)o2)cc1
inactive: [1] 93% | [2] 88.6% | [3] 95.8% | [4] 92.5% | [5] 107% | [6] 88% | [7] 91.7% | [8] 106% | [9] 104% | [10] 117%

Cc1ccc(S(=O)(=O)c2nc(-c3ccc(F)cc3)oc2S(C)(=O)=O)cc1
inactive: [1] 71.2% | [2] 83.6% | [3] 95.9% | [4] 99.8% | [5] 101% | [6] 63% | [7] 61% | [8] 96.4% | [9] 80.6% | [10] 95.1%

Cn1cc(-c2nn3cc(-c4ccncc4)nc3s2)c2cc(F)ccc21
inactive: [1] 82% | [2] 83.5% | [3] 87.9% | [4] 79.6% | [5] 65.8% | [6] 49.2% | [7] 86.9% | [8] 94.9% | [9] 89.6% | [10] 55%

CN1CCN(c2ccc(Nc3nc(NCCNS(=O)(=O)c4ccc(Cl)cc4)c4sccc4n3)cc2)CC1
inactive: [1] 96% | [2] 105% | [3] 99.4% | [4] 104% | [5] 98.8% | [6] 49.4% | [7] 106% | [8] 92.7% | [9] 75.8% | [10] 99.7%

Cc1ccc2c(n1)C(=O)C(Cl)=C(Nc1ccc(C(=O)OC(C)(C)C)cc1)C2=O
inactive: [1] 75.2% [9.25 µM] | [2] 85.8% [9.25 µM] | [3] 101% [9.25 µM] | [4] 106% [9.25 µM] | [5] 102% [9.25 µM] | [8] 99.9% [9.25 µM]
active: [6] -54.9% [9.25 µM] | [7] -14.1% [9.25 µM] | [9] -56.4% [9.25 µM] | [10] -46.1% [9.25 µM]
